From PubChem
rCAG RNA binder: r(CAG) repeat RNA binding; TO-PRO-1 dye displacement fluorescence; inhibition, % at 3 µM; AID 651821; 370,000 compounds, 1.3% hits;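 active = inhibition above the plate cutoff, the mean of all test compounds on that plate plus 3 SD, cut at about 35% in these data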;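 note: 0% = DMSO alone and 100% = 100 µM mitoxantrone as full dye displacement; higher means more dye released from RNA so lower well fluorescence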
PRMT1 inh: PRMT1 (human) inhibition, primary screen; Q99873; recombinant PRMT1, activity-based probe fluorescence polarization; inhibition, % at 2.79 µM; 370,000 compounds, 1.3% hits;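 active = inhibition above about 21% made by adding two undisclosed values, limit read from the data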
ABHD5 PLIN5 PPI: blocks binding of human ABHD5 to perilipin-5 | 360,000 compounds, 0.78% hits | Split G. princeps luciferase complementation, luminescence, 4 h | AID 602281 | Q00G26+Q8WTS1 | inhibition, % at 4 µM;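 active = inhibition above the mean inhibition across every tested compound plus 3 SD, cut at about 22% in these data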;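 note: 0% = DMSO only wells and the 100% control is not disclosed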
LANA-H2B inh: blocks KSHV LANA binding to histone H2A/H2B | cell-free LANA-H2A/H2B peptide, fluorescence polarization | 320,000 compounds, 0.6% hits | Q9QR71 | AID 2629 | inhibition, % (concentration not given with the values); in the data active = inhibition mostly above about 10%, no sharp cut-off; inactive = mostly below about 6.7%
Rtt109 Vps75: blocks Candida albicans Rtt109/Vps75 acetyltransferase activity | Q5AAJ8 | purified Rtt109/Vps75, ThioGlo CoA-SH fluorescence, 4 h | inhibition, % at 34.9 µM | 330,000 compounds, 0.16% hits | AID 540336;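 active = inhibition of at least 50% in every replicate; inconclusive = best replicate reaches 50% inhibition but some replicates fall short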
ALR H2O2 inh: inhibitors of human sulfhydryl oxidase ALR | P55789 | purified ALR, DTT oxidation, H2O2 HRP-luminol luminescence | inhibition, % (no concentration beside the values) | 290,000 compounds, 3.8% hits | AID 485317;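 active = mean replicate inhibition above about 79%, with every replicate also reaching it, limit read from the data; inconclusive = only one of the two criteria met; inactive = mean below limit and not every replicate reaching it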
The depositor's hits bear a star; u = inconclusive; x = no result shown. The list is not random: actives were taken first. Their share in the collection is about 5.9%.

SMILES	rCAG RNA binder	PRMT1 inh	ABHD5 PLIN5 PPI	LANA-H2B inh	Rtt109 Vps75	ALR H2O2 inh
CN1/C(=C\C=C(C#N)C#N)C(C)(C)c2ccccc21	0	1	10	45*	10	-9
COc1cc(/C=C/CN2CCN(Cc3ccc(C)o3)C(CCO)C2)ccc1O (stereo not given)	-4	1	10	1	12	98*
CC(C)C[C@H](NC1(C(=O)NCCc2c[nH]c3ccccc23)CCC1)C(=O)NCCCc1ccccc1	x	-2	x	x	x	x
COc1ccccc1NC1=C(Cl)C(=O)N(C2CCCCC2)C1=O	-1	5	-2	6	52*	7
COc1ccc(C(=O)C2(C(=O)NC3CCCC3)CC(c3ccccc3C(F)(F)F)=NO2)cc1 (stereo not given)	-1	-4	x	x	x	x
CCCCNC(=O)CC1N=C2c3ccccc3N=C(SCC(=O)Nc3ccccc3C)N2C1=O (stereo not given)	4	2	6	1	8	94*
Cc1ccc(-c2cc(-c3n[nH]c(=S)o3)c3ccccc3n2)cc1	32	7	4	0	-2	98*
O=C(O)c1cc(NC(=O)c2cccc(N3C(=O)c4ccccc4C3=O)c2)cc(C(=O)O)c1	8	1	1	4	-2	0
O=C(CSCc1ccccc1Cl)N1CCN(c2ccccn2)CC1	-7	0	2	1	-1	99*
CCNC(=O)N(C)[C@H]1C[C@H]2c3[nH]c4c(-c5cccc(C)c5)cccc4c3CCN2C(=O)[C@H]1[C@H](C)O	8	-1	x	x	x	x
COC(=O)[C@]12C[C@H](CC(=O)NCc3ccc(OC)c(OC)c3)C(=O)N(Cc3ccco3)C1=C[C@H](COCc1ccccc1)O[C@@H]2C	7	4	x	x	x	x
CC(O)(c1ccc(F)c(F)c1)c1nc(-c2cc(F)cc(F)c2)cs1 (stereo not given)	0	0	-17	x	x	x
Cc1nc(-c2ccc(S(=O)(=O)N3CCOCC3)cc2)cs1	-5	1	-2	-5	6	93*
COc1ccc(C(=O)NCCCC2CCCC2)cc1OC1CCN(C(C)C)CC1	1	2	6	x	x	x
COc1cccc(COC(=O)C2CCN(S(=O)(=O)c3ccc(C)cc3C)CC2)c1OC	-6	-4	-2	27*	-2	-1
CC(C)CC1=C/C(=C/c2ccc(-c3ccccc3)o2)C(=O)O1	44*	15	10	0	5	43
N=C1/C(=C\c2ccc(OC(=O)c3ccc(F)cc3)cc2)C(=O)N=C2SC(N3CCOCC3)=NN12	12	8	-9	-2	-1	95*
COc1ccccc1Nc1ccc2c(O)cc(S(=O)(=O)O)cc2c1	74*	37*	10	x	-15	x
COc1ccc(NC(=O)Nc2sc(NS(=O)(=O)c3ccccc3)nc2C)cc1	24	2	-1	-2	4	65
CCOc1cc(/C=N/NC(=O)CSc2nncn2C)ccc1OCc1cccc(C)c1	-6	-3	16	x	50*	x
S=c1[nH]nc(-c2ccccn2)n1/N=C/c1ccc(Br)s1	8	1	-2	4	-1	96*
CCN(CC)C(=O)CC[C@H]1CC[C@]2(CCCN(c3ccccc3)C2)O1	4	-5	x	x	x	x
O=C(CCl)N(Cc1cc(=O)[nH]c2ccccc12)c1ccccc1	2	10	0	-1	3	96*
CCOc1ccc(CCNC(=O)CS(=O)Cc2nc(-c3ccccc3C)oc2C)cc1OCC (stereo not given)	-7	5	-1	5	-2	99*
CCOC(=O)C1=CCN(S(=O)(=O)c2ccc(Cl)cc2)C1c1ccccc1 (stereo not given)	0	-6	-4	x	x	x
SMILES	rCAG RNA binder	PRMT1 inh	ABHD5 PLIN5 PPI	LANA-H2B inh	Rtt109 Vps75	ALR H2O2 inh
Nc1sc(-c2ccccc2)cc1C(=O)N1CCNCC1	7	11	-21	x	x	x
COC1=C[C@H](C(=O)NCc2ccc(Br)cc2)[C@H](C)[C@@H](c2ccccc2)CC1=O	6	-1	x	x	x	x
CCOc1ccc(Cl)cc1CNc1nnnn1C	-3	3	8	-4	x	13
O=[N+]([O-])c1cccc(/C=N\N=C2c3ccccc3-c3ccccc32)c1O	2	-2	-1	-2	4	-5
CCc1ccc(-c2nc(CS(=O)CC(=O)O)c(C)o2)cc1 (stereo not given)	5	-2	3	1	9	99*
CCCS(=O)(=O)NC(=O)C1(C)CCN1C(=O)Cc1ccc(-c2ccccc2)cc1 (stereo not given)	21	0	1	x	x	x
COC(=O)C1=C(O)/C(=C\c2ccc(OCC(=O)Nc3ccccc3OC)cc2)N=C1C	7	3	6	3	-1	4
Nc1c(S(=O)(=O)c2ccccc2)c2nc3ccccc3nc2n1CCN1CCOCC1	1	3	2	7	-11	0
C=CCN1C(=O)[C@H](CC(=O)NCc2cccc3ccccc23)[C@@]2(C(=O)OCC)CCCC=C12	4	6	x	x	x	x
CCN(C)C1CN(Cc2cn(Cc3ccc(C)cc3)nn2)S(=O)(=O)C1 (stereo not given)	-1	-5	6	x	x	x
CNC(=S)NCCc1c[nH]c2ccc(OC)cc12	1	-2	-7	1	10	99*
CC(C)c1ccc(NC2CCCN(C(=O)c3cccc4nccnc34)C2)cc1 (stereo not given)	-5	-3	-6	-3	3	66
CCCOc1ccc(C(=O)NNC(=S)NC(=O)c2ccccc2)cc1	28	2	-6	1	-6	22
COc1cc2c(cc1OC)/C(=C/C(C)=O)OC2	1	1	4	x	x	x
COCCNS(=O)(=O)c1ccc2c(c1)Cc1cc(S(=O)(=O)NCCOC)ccc1-2	1	-1	0	-2	-4	-2
COc1cccc(NC(=O)C2CC(=O)OC23CCOC(C)(C)C3)c1 (stereo not given)	2	0	8	13*	3	-4
